Compounds without any hit were thinned out: in the full panel of roughly 83,000, 20% have a hit.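 Results are percent growth after 48 hours of single-concentration exposure. 100 means growth as in untreated cells, lower positive values show inhibition; negative values down to -100 show cell death.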 Active and inactive are the calls of the source.

The assay relates to NCI-H522 lung. Nature of the assay: NCI-60 one-dose screen, 48 h (100 = growth as untreated, 0 = no growth, -100 = all killed). As to conditions: 10 µM unless noted. How it is done: Growth inhibition of the NCI-H522 human Non-Small Cell Lung tumor cell line is measured as a screen for anti-cancer activity. Cells are grown in 96 well plates and exposed to the test compound for 48 hours. Compounds are tested at a single concentration, which is 10^-5 M for most compounds. The reported endpoint is percent growth (GI% or GIPRCNT), where numbers from 0 - 100% represent growth inhibition, and numbers from -100% - 0 represent cell death. For example, a value of 40 represents 60% growth inhibition. A value of 0 means no net growth occurred over the course of the experiment. A value of -40 indicates 40% of cells at the beginning of the experiment died by the end of the experiment. A value of -100 means all cells are dead at the end of the experiment.
NCI-60 Human Tumor Cell Lines Screen was performed using the standard one-dose NCI protocol, which is described in more detail at https://dtp.cancer.gov/discovery_development/nci-60/default.htm.
Compounds with GIPRCNT values below 10 were considered active. Activity score was based on GIPRCNT using the following formula: […]
Score is 0 for GIPRCNT values of 100 or above, 50 for GIPRCNT values of 0, and 100 for GIPRCNT values of -100.
Take `COC1OC(CO)C(OC)C(O)C1O` (stereo not given): the growth is 113% (inactive).
In the case of `Nc1cc(F)ccc1[N+](=O)[O-]`, the growth was 106% (inactive).
Turning to `O=C(O)CSCC(=O)Nc1cc(C(F)(F)F)ccc1Cl`, the growth is 99.9% (inactive).
The figure for `Cn1c(=O)c2nc3c(=O)n(C)c(=O)n(C)c3nc2n(C)c1=O` is 93.8% (inactive).
The figure for `COc1ccc(C)cc1NC(=O)SC(C)C` is 88.7% [100 µM] (inactive); for `Nc1nnc2cc(F)ccc2n1` it is 99.8% (inactive); for `Cc1ccc(N)c(S(=O)(=O)O)c1` it is 156% (inactive).
The value for `Nc1ccccc1SC1CC(=O)N(c2ccc(Cl)c(Cl)c2)C1=O` (stereo not given) was 117% (inactive).
For the compound `O=S(=O)(O)c1cccc2cccnc12`, the growth was 97.4% (inactive).
For `O=CNCCc1ccccc1`, the growth is 104% (inactive).
The figure for `CCOC(=O)CO` is 97% (inactive); for `CCOC(=O)/C(C#N)=C\c1c[nH]c2ccccc12` it is 70.4% (inactive); for `O=C(O)c1cccc(-n2ncc(Cl)c(Cl)c2=O)c1` it is 36% (inactive).
The figure for `CC1(C)CCC(C)(C)NC(=S)N1` is 94.8% (inactive); for `Cc1[nH]n(-c2ccccc2)c(=O)c1C=NC(=S)C(N)=S` it is 86.2% (inactive); for `C=CCC(OC(C)=O)c1ccc(OC)c(OC)c1` (stereo not given) it is 92.1% (inactive).
The value for `CN(C)c1ncnc2c1cnn2C` was 106% (inactive); that for `O=C1Nc2ccccc2/C1=C\c1ccccc1O` was 61.6% (inactive); that for `Cc1cc(C)cc(OCC(=O)O)c1` was 93.7% (inactive).
Turning to `C=CC1=NC(C)(C)CC(C)O1` (stereo not given), the growth was 97.5% (inactive).
As for `CC(=O)N(C(C)=O)c1ccc(C)cc1`, the growth is 113% (inactive).
The figure for `NS(=O)(=O)c1cc(=O)[nH]c(=O)[nH]1` is 74.5% (inactive); for `CN(C)Cc1ccccn1` it is 91.9% (inactive).
The figure for `CC(C)NC(=O)OCc1c(COC(=O)NC(C)C)c(-c2ccc(Cl)cc2)n2c1CCC2` is 51.2% (inactive); for `COc1cc(-c2ccc(NC(=O)CC(C)=O)c(OC)c2)ccc1NC(=O)CC(C)=O` it is 95.5% (inactive).
The figure for `COc1ccc2c(ccc[n+]2C)c1` is 54.7% (inactive); for `N#C/C(=C\c1ccc(C#N)cc1)C(=O)c1ccccc1` it is 91.4% (inactive).
As for `COC(CCCl)c1ccc(Cl)cc1` (stereo not given), the growth was 74.6% (inactive).
The figure for `O=S(=O)(OCCOS(=O)(=O)c1ccccc1)c1ccccc1` is 90.5% (inactive); for `O=C(O)C1CSC(c2ccccc2)N1` (stereo not given) it is 79.4% (inactive).
The figure for `CCCCCC(=O)OCCC1CCCCC1` is 95% (inactive).
Consider `CCC(C)c1c(N)n(S(=O)(=O)c2ccc(C)cc2)oc1=O` (stereo not given), for which the growth was 90.1% (inactive).
The figure for `COC(=O)c1cccc([N+](=O)[O-])c1` is 101% (inactive); for `O=C1C=C[C@H](O)[C@@]2(CO)O[C@@H]12` it is -60.6% (active); for `OC(CBr)CCBr` (stereo not given) it is 96.5% (inactive).
Turning to `NNc1ncccn1`, the growth is 84.6% (inactive).
For `CC(=O)N(CCCCCCN(C(C)=O)C(C)=O)C(C)=O`, the growth was 102% [100 µM] (inactive).
The figure for `CCCCCCCCCCCCCCCCOc1ccccc1NC(=O)CC(C)=O` is 87.1% (inactive); for `Cc1ccc(S(=O)(=O)CCCl)cc1` it is 113% (inactive); for `COc1cc(OC)c2cc(C(=O)c3ccc(C#N)cc3)c(=O)oc2c1` it is 93.1% (inactive).
